# Data from PubChem BioAssay.
# The source made the active and inactive calls. Unless noted, how the calls were made is not given here.
# Legend:
# [1] = system: XIP peptide (Xip251-270) binding; test: small-molecule binders of XIP peptide, primary screen, biochemical, small-molecule microarray, fluorescence 635/667 nm, 0.1 µg/mL protein (AID 1182); conditions: fluorescent protein binding, 635 nm, higher = more signal, called active from +8 up or from −8 down
# [2] = system: XIP peptide (Xip251-270); test: small-molecule binders of XIP peptide, primary screen, biochemical, small-molecule microarray, fluorescence 635/667 nm, 0.5 µg/mL protein (AID 1183); conditions: small-molecule microarray binding, fluorescence 635 nm; higher = more signal
# [3] = Plasmodium falciparum growth inhibition, primary screen, strain 3D7, DAPI fluorescence, 100 nL (AID 1184);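 further: parasites grown inside human red blood cells in medium with human serum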; conditions: P. falciparum 3D7 growth, 3 d, higher = more signal
# [4] = target: Homeobox protein Hox-A13 (Mus musculus) (UniProt Q62424); test: inhibitors of HoxA13-DNA binding, primary screen, biochemical, fluorescence polarization, labeled oligonucleotide (AID 1185); conditions: 15 min, higher = more signal, called active from +8 up or from −8 down
# Sequence of Homeobox protein Hox-A13 (Mus musculus) (Q62424 whole entry, looked up): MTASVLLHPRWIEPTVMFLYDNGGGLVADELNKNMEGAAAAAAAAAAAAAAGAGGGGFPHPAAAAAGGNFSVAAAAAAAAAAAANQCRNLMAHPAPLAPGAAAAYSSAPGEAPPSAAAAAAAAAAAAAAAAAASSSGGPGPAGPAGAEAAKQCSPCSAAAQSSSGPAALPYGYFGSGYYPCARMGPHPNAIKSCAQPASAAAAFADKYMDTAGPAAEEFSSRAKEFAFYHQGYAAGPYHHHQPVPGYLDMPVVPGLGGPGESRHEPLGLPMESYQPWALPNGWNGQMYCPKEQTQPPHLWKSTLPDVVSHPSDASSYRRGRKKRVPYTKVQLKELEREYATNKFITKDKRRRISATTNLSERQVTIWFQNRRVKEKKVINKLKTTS
# [5] = inhibitors of hydroxyurea-induced Chk1 phosphorylation, primary screen, imaging, HeLa, phospho-Chk1 antibody, percent positive cells (AID 1186); conditions: hydroxyurea-induced phospho-Chk1 immunofluorescence imaging, higher = more signal
# [6] = inhibitors of hydroxyurea-induced Chk1 phosphorylation, primary screen, imaging, HeLa, phospho-Chk1 nuclear intensity (AID 1187); conditions: hydroxyurea-induced phospho-Chk1 immunofluorescence imaging, higher = more signal
Structure (SMILES),composite z-score [1],composite z-score [2],z-score [3],z-score [4],z-score [5],z-score [6]
CS(=O)(=O)CCOC(=O)C1=CC(c2ccc(CO)cc2)=CC(C2CC2)N(Cc2cc3c(cc2Br)OCO3)C=C1C(=O)OCCS(C)(=O)=O (stereo unspecified),0.0295 (inactive),0.639,-2.58,-2.94 (inactive),-0.572 (inactive),-0.534 (inactive)
CCOc1cc(C(O)C2C=CC3C(=O)N(c4ccccc4)C(=O)C3N2Nc2ccc([N+](=O)[O-])cc2)ccc1O (stereo unspecified),-0.394 (inactive),0.546,-1.76,-5.51 (inactive),0.555 (inactive),-0.452 (inactive)
COCCOC(=O)N1C(=O)[C@@]2(c3cc(C#Cc4ccc(OC)cc4)ccc31)[C@H](C(=O)N1CCN(c3ncccn3)CC1)[C@H]1C(=O)O[C@H](c3ccccc3)[C@H](c3ccccc3)N1[C@@H]2c1ccc(O)cc1,0.0853 (inactive),0.481,-1.38,0.261 (inactive),-0.0134 (inactive),-0.454 (inactive)
O=C1C2C=CC(C(O)c3cccs3)N(Nc3ccccc3F)C2C(=O)N1c1ccccc1 (stereo unspecified),-0.238 (inactive),0.111,0.669,-4.17 (inactive),-0.143 (inactive),-0.299 (inactive)
COCCOC(=O)N1C(=O)[C@@]2(c3ccccc31)[C@H](C(=O)NC[C@H](O)c1ccccc1)[C@H]1C(=O)O[C@H](c3ccccc3)[C@H](c3ccccc3)N1[C@@H]2c1ccc(OCCO)cc1,0.868 (inactive),0.645,-2.02,-4.33 (inactive),-0.293 (inactive),-0.262 (inactive)
O=C1O[C@@H](c2ccccc2)[C@@H](c2ccccc2)N2[C@@H](c3ccc(OCCO)cc3)[C@]3(C(=O)Nc4ccc(C#CC5=CCCCC5)cc43)[C@@H](C(=O)O)[C@H]12,0.383 (inactive),0.504,0.287,-3.99 (inactive),0.419 (inactive),0.542 (inactive)
O=C1OCC=C[C@H]2OC34C=CCN(c5ccc(Cl)cc5)C(=O)[C@H]3N(CCCCCCO)C(=O)[C@@H]4[C@@H]12 (stereo partly specified),-0.513 (inactive),-1.03,-0.358,-4.21 (inactive),-0.181 (inactive),-0.0007 (inactive)
CC(C)CNC(=O)[C@@]1(c2ccc([N+](=O)[O-])cc2)CC(=O)N(CC23CC4CC(CC(C4)C2)C3)[C@@H]1c1ccc(CO)cc1I,0.106 (inactive),0.719,-0.534,-3.42 (inactive),-0.264 (inactive),-0.135 (inactive)
CN(C)CCCCNC(=O)[C@H]1C[C@H]2C(=O)N[C@@H](Cc3ccccc3)C(=O)N2[C@H]1c1ccc(O)cc1,0.508 (inactive),0.0009,-1.16,-0.0255 (inactive),-0.0685 (inactive),-0.195 (inactive)
COc1cc(C(O)C2C=CC3C(=O)N(c4ccccc4)C(=O)C3N2Nc2ccc(C#N)cc2)cc(OC)c1OC (stereo unspecified),1.42 (inactive),0.906,0.162,-4.55 (inactive),0.859 (inactive),0.668 (inactive)
COC(=O)[C@@]1(Cc2ccccc2N=[N+]=[N-])COC(c2ccc(OCCCO)cc2)=N1,1.25 (inactive),0.66,-0.82,-5.06 (inactive),0.428 (inactive),0.135 (inactive)
CC(C)C(=C=CC[C@H](O)c1cccc(OCCO)c1)C[C@H](O)COCc1ccccc1,0.31 (inactive),-0.376,-1.49,-3.93 (inactive),-0.648 (inactive),-0.289 (inactive)
COCCOC(=O)N1C(=O)[C@@]2(c3cc(C#CCCO)ccc31)[C@H](c1ccccc1OCCO)N1[C@H](c3ccccc3)[C@H](c3ccccc3)OC(=O)[C@H]1[C@@H]2C(=O)N1CCN(c2ncccn2)CC1,0.377 (inactive),0.783,-1.89,-1.16 (inactive),-0.0825 (inactive),-0.157 (inactive)
[N-]=[N+]=Nc1ccccc1[C@@H]1OC(c2ccc(OCCCO)cc2)=N[C@]1(CCS(=O)(=O)c1ccccc1)C(=O)N1CCOCC1,1.12 (inactive),0.731,-2.09,-1.96 (inactive),0.0445 (inactive),0.143 (inactive)
C=C(CCCC)C(=O)CC[C@H](OC(=O)c1cccnc1)c1cccc(OCCO)c1,0.179 (inactive),0.143,-3.03,-4.56 (inactive),-0.296 (inactive),-0.249 (inactive)
COc1ccc(C(=O)Nc2cccc(CN3C(=O)[C@@]4(O[C@@H](CCn5cc(CCO)nn5)[C@H]([Si](C)(C)c5ccc(OC)cc5)[C@H]4C)c4ccccc43)c2)cc1,0.201 (inactive),0.393,-2.65,-3.85 (inactive),0.103 (inactive),0.199 (inactive)
COCCOC(=O)N1C(=O)[C@@]2(c3cc(C#CCC(C(=O)OC)C(=O)OC)ccc31)[C@H](c1ccccc1OCCO)N1[C@H](c3ccccc3)[C@H](c3ccccc3)OC(=O)[C@H]1[C@@H]2C(N)=O,0.547 (inactive),0.827,-2.07,-1.36 (inactive),-0.192 (inactive),-0.0971 (inactive)
COCCOC(=O)N1C(=O)[C@@]2(c3ccccc31)[C@H](C(=O)Nc1nc3ccccc3s1)[C@H]1C(=O)O[C@H](c3ccccc3)[C@H](c3ccccc3)N1[C@@H]2c1ccc(OCCO)cc1,0.886 (inactive),0.805,-1.13,0.34 (inactive),-0.178 (inactive),-0.249 (inactive)
Cc1ccc(F)cc1S(=O)(=O)N[C@@H]1CCN(Cc2ccc(-c3ccccc3)cc2)C1,0.765 (inactive),0.479,-1.89,-4.9 (inactive),-0.23 (inactive),-0.0784 (inactive)
COc1cc(CO)ccc1OC(C)=O,-0.152 (inactive),0.383,0.186,0.472 (inactive),-0.111 (inactive),0.0389 (inactive)
O=C1OCCC/C=C\[C@H]2OC34C=CCN(Cn5nnc6ccccc65)C(=O)[C@H]3N(CCCCCO)C(=O)[C@@H]4C12 (stereo partly specified),0.145 (inactive),0.545,0.961,-4.39 (inactive),0.812 (inactive),0.888 (inactive)
